TEAD-YAP block = TEAD-YAP interaction inhibition, primary screen, TEAD-YAP interaction inhibitor project, luminescence, HEK-TIYL cells; TEAD-Gal4/YAP UAS-luciferase luminescence; inhibition, % at 9.12 µM; 1.4% of 640,000 active; AID 1259422, 2018; in the data active means inhibition above about 32%
GPR151 ag = activators of human GPR151, primary screen, cell-based, PathHunter beta-arrestin, luminescence; PathHunter beta-arrestin GPR151 cells; activation, % at 11.2 µM; 1% of 650,000 active; AID 1508602, 2020; in the data active means activation above about 4.9%
Target sequence (Q8TDV0 whole entry, looked up): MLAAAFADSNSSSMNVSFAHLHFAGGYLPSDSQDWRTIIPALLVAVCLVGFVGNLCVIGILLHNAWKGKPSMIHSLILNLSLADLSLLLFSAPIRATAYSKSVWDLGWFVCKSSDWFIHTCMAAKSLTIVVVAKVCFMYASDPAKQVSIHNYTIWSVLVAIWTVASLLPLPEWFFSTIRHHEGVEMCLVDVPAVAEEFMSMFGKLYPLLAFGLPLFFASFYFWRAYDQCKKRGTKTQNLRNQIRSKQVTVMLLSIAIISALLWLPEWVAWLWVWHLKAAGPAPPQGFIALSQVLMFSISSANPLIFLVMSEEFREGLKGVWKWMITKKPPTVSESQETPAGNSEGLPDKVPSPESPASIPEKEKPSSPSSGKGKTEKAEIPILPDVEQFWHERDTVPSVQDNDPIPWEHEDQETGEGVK
MITF inh = MITF inhibitors, primary screen, biochemical, AlphaScreen, human; 0.91% of 650,000 active; Microphthalmia-associated transcription factor (Homo sapiens), O75030; inhibition, % at 2.6 µM; AlphaScreen MITF homodimerization, bead proximity signal; in the data active means inhibition above about 50%
FBW7 act = FBW7 E3 ligase activators, primary screen, biochemical, AlphaScreen, human; F-box/WD repeat-containing protein 7 (Homo sapiens), Q969H0; AlphaScreen FBW7–phospho-cyclin E peptide binding, activator screen; normalized activity (activation), % at 26.1 µM; 0.13% of 650,000 active; AID 1259310, 2017; in the data active means normalized activity above about 1.9%;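 further: purified mutant Fbw7 with reduced substrate affinity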
MITF confirm = MITF inhibitors, retest of hits, confirmation, biochemical, AlphaScreen, triplicate | AlphaScreen MITF homodimerization, biotin/His-MITF beads | shares compounds with MITF inh | 16% of 4,700 active | inhibition, % at 2.6 µM;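 active means inhibition above a cutoff derived from the DMSO control wells, cut at about 28% in these data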;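 further: inhibitors lower the bead chemiluminescence by keeping MITF from dimerizing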
AS interf DR = AlphaScreen optical interference compounds, dose response, counter-screen, biochemical, HTS; shares compounds with MITF inh; AlphaScreen optical interference counterscreen, cell-free; IC50, µM; 6% of 480 active; AID 1259373, 2018; call rule not given here
AlphaScreen intf2 = AlphaScreen optical interference compounds, counter-screen for MITF inhibitor project, biochemical, triplicate; LysRS AlphaScreen counterscreen, signal interference; shares compounds with MITF inh; inhibition, % at 2.6 µM; 7.6% of 4,700 active;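 active means inhibition above a cutoff derived from the DMSO control wells, cut at about 30% in these data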
Each line names hits and unclear results; the compound was inactive in the other large screens (follow-up assays come after a bar, where shown). Compounds with a hit are over-represented: about 3.4% of the library has one in this group of screens.

COc1cc(C(C)=O)ccc1OCCOCCN1CCN(Cc2ccccc2)CC1	MITF inh 86.6 | MITF confirm inactive | AlphaScreen intf2 inactive
Cn1cccc1CN1CCN(Cc2ccncc2)CC1	MITF inh 63.6 | MITF confirm inactive | AlphaScreen intf2 inactive
CN1CCC2(CC1)OCc1cc(-c3cccc(C#N)c3)ccc1O2	none
COc1ccccc1OCC#CCn1ccnc1	MITF inh 63 | MITF confirm inactive | AlphaScreen intf2 inactive
N#C/C(=C\c1c(Oc2ccccc2)nc2ccccn2c1=O)C(=O)NCc1ccco1	none
CC(=O)CCN1C(=O)C(=O)c2cc(Br)ccc21	none
COc1ccc(/C=C2\SC(=S)N(c3ccc(O)c(C(=O)O)c3)C2=O)cc1	none
CC1=NN(c2ccc3cccc(O)c3n2)C(=O)C1	MITF inh 90 | MITF confirm 115 | AlphaScreen intf2 101
O=C(Nc1ccc(O)c(C(=O)O)c1)c1ccc(Br)cc1	none
ClC1(Cl)CC1CNc1ncnc2sc3c(c12)CCC3 (centres undefined)	MITF inh 60 | MITF confirm inactive | AlphaScreen intf2 inactive
COc1ccc(CCNC2CC(=O)N(c3ccc(F)cc3)C2=O)cc1 (centres undefined)	none
CCOc1ccc(CN(C)CCc2ccccn2)cc1	MITF inh 88 | MITF confirm inactive | AlphaScreen intf2 inactive
Cc1ccsc1/C=N/Nc1nc(=O)[nH]nc1C	MITF inh 60 | MITF confirm 34 | AlphaScreen intf2 100
CCNC(=O)/C(C#N)=C/c1ccc(Cl)c(Cl)c1	MITF inh 53 | MITF confirm inactive | AlphaScreen intf2 inactive
COc1ccc(CCNCCN2CCOCC2)cc1	MITF inh 84.0 | MITF confirm inactive | AlphaScreen intf2 inactive
CCCOCc1ccc(O)c2ncccc12	MITF inh 81.1 | MITF confirm 79.8 | AlphaScreen intf2 99.7
COc1cc(-c2nc3ccccc3c(=O)n2Cc2ccccc2F)cc(OC)c1OC	none
Cc1ccccc1CN1CCN(CCOCCO)CC1	MITF inh 69 | MITF confirm inactive | AlphaScreen intf2 inactive
Clc1ccc(Nc2nc3nonc3nc2Nc2ccc(Br)cc2)cc1Cl	none
Cn1c(C(=O)O)c(CNCc2ccco2)c2ccccc21	none
c1cc(-c2cc(NCCCn3ccnc3)nc(-c3ccncc3)n2)ccn1	MITF inh 72 | MITF confirm 34 | AlphaScreen intf2 42
O=C(NCC1Cc2c(F)ccc(-c3ccncc3)c2O1)c1cccc(F)c1F (centres undefined)	none
C[C@@H](Nc1nc(-c2cccc3cccnc23)cnc1N)c1ccccc1	none
COc1ccc(OC)c2[nH]c(=O)c(CCNC(=O)c3ccc(F)cc3)cc12	none
Oc1c(C=Nc2ccc(Cl)cc2)sc2ccccc12	none
Fc1ccc(N2CCN(Cc3ccccn3)CC2)cc1	MITF inh 62.8 | MITF confirm inactive | AlphaScreen intf2 41.6
C=CCNCCC1CCC(=O)N1CC1COc2ccccc2O1 (centres undefined)	none
CCN(CC)C(=O)C1CCCN(Cc2ccc([N+](=O)[O-])o2)C1 (centres undefined)	MITF inh 56.4 | MITF confirm inactive | AlphaScreen intf2 inactive
O=C(CCCCC1SCC2NC(=O)NC21)NC1(c2ccc(F)cc2)CCCC1 (centres undefined)	MITF inh 109 | MITF confirm 88 | AS interf DR 4.3 | AlphaScreen intf2 inactive
CC(O)(CNCCN1CCOCC1)COc1ccc(Cl)cc1 (centres undefined)	MITF inh 55 | MITF confirm 73 | AS interf DR inactive | AlphaScreen intf2 inactive
O=C1CC(c2ccccc2)=NN1c1cccc(Cl)c1	none
CC(C)C(CO)Nc1nccn2c(-c3cccc(NS(C)(=O)=O)c3)cnc12 (centres undefined)	TEAD-YAP block 55
Cc1cc(C)cc(OCC(=O)O/N=C(\N)c2ccc(I)cc2)c1	none
COC(=O)c1ccc(/C=C/C(=O)c2ccc(F)cc2)cc1	none
O=C1OC(c2ccccc2)=N/C1=C/c1cc2ccccc2nc1N1CCOCC1	MITF inh 56.1 | MITF confirm inactive | AlphaScreen intf2 inactive
CCN1CCN(CCC(=O)Nc2ccc3c(c2)OCCO3)CC1	MITF inh 104.0 | MITF confirm inactive | AlphaScreen intf2 inactive
CCc1ccc2nc(SCC(=O)Nc3nc(C)c(C)s3)c(C#N)cc2c1	MITF inh 84.5 | MITF confirm inactive | AlphaScreen intf2 55.8
O=C1NC(=O)C(=Cc2cc([N+](=O)[O-])ccc2OC(F)F)C(=O)N1	none
CC1(C)c2ccccc2N2CC(=O)NC21/C=C/c1ccccc1 (centres undefined)	none
Cc1ccc(C)c(CN2CCN(CCOCCO)CC2)c1	MITF inh 81 | MITF confirm inactive | AlphaScreen intf2 inactive
C=CC1=C(C)C2=Cc3c(C=C)c(C)c4[n]3[Sn+2][n]3c(c(C)c(CCC(=O)O)c3=CC3=NC(=C4)C(C)=C3CCC(=O)O)=CC1=N2	MITF inh 55 (no result: TEAD-YAP block) | MITF confirm 62 | AS interf DR inactive | AlphaScreen intf2 inactive
C=CCOc1ccc(/C=C2\C(=O)C(C(=O)OC)=C(C)N2c2ccc(C)cc2)cc1	none
Cc1sc2ncn(CC(=O)NCC(=O)Nc3ccccn3)c(=O)c2c1C	none
COc1ccc(-c2nc3s/c(=C\c4ccccc4F)c(=O)n3n2)cc1	none
COCCNCCOc1ccccc1C(C)C	MITF inh 58 | MITF confirm inactive | AlphaScreen intf2 42
CCOC(=O)N1CCN(C(=O)c2ccc(NC(=O)c3cn(C)nc3OC)cc2)CC1	none
COc1ccc(-c2cc3nccc(C4CCCNC4)n3n2)cc1OC (centres undefined)	none
CCOC(=O)C(C(=O)NCc1cccnc1)C1CCCCC1 (centres undefined)	none
CCN(CC)CCCNCc1ccc(Cl)cc1	MITF inh 51.2 | MITF confirm inactive | AlphaScreen intf2 inactive
CCOc1ccccc1NS(=O)(=O)c1ccc2c(c1)OCCCO2	MITF inh 57 | MITF confirm inactive | AlphaScreen intf2 inactive
O=C(c1ccc(-c2ccccc2)cc1)N1CCN(Cc2cccc(F)c2)CC1	MITF inh 64 | MITF confirm inactive | AlphaScreen intf2 inactive
